Measurements reported in PubChem BioAssay (Tox21).
Records with an inconclusive call do not appear. Calls of active or inactive are those of the source. Calls come from the whole dose curve; as a rule, active = well fitted curve in the direction sought with a large enough effect in the repeat runs; inconclusive = weak or mixed curves; inactive = no such curve, though single readings can be large; an effect the other way counts as inactive or inconclusive.

Columns and labels:
[1] = qHTS RealTime-Glo MT Cell Viability Assay in HepG2 cells - 40 hour (AID 1224870); note: nearly all actives have a fitted effect of over 50% in size
In short: (§1)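 Real-time viability: cells seeded at 600 per well together with NanoLuc and cell-permeant prosubstrate, compounds added after 5 h incubation. Luminescence tracked at 0, 8, 16, 24, 32 and 40 h of exposure.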

[2] = A CellTox Green Cytotoxicity Assay to monitor cytotoxicity in HEK293 cells - 40 hour (AID 1224871); note: nearly all actives have a fitted effect of over 45% in size
In short: (§2)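 Homogeneous no-lysis format: HEK293 cell suspension mixed with CellTox Green reagent, seeded, incubated 5 h at 37 C/5% CO2, then dosed by pintool with compound in DMSO.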

[3] = qHTS RealTime-Glo MT Cell Viability Assay in HEK293 cells - 16 hour (AID 1224872); note: nearly all actives have a fitted effect of over 50% in size; note: potency is the fitted concentration of half-maximal effect
In short: (§3)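 Viability tracked continuously by luminescence as live cells reduce a prosubstrate for NanoLuc; HEK293 cells preincubated 5 h, compound-treated at 37 C, and read at 0, 8, 16, 24, 32 and 40 h.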

[4] = qHTS RealTime-Glo MT Cell Viability Assay in HepG2 cells - 8 hour (AID 1224873); note: nearly all actives have a fitted effect of over 55% in size
In short: as §1

[5] = qHTS RealTime-Glo MT Cell Viability Assay in HEK293 cells - 40 hour (AID 1224874); details: RealTime-Glo luminescence; max response: active compounds read low; note: nearly all actives have a fitted effect of over 50% in size; note: potency is the fitted concentration of half-maximal effect
In short: (§4)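 Measured as luminescence from the same continuously cultured HEK293 wells at successive time points (0, 8, 16, 24, 32, 40 h) after compound addition. Reagent present from seeding; dosing at 5 h; incubation 37 C.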

[6] = A CellTox Green Cytotoxicity Assay to monitor cytotoxicity in HEK293 cells - 24 hour (AID 1224875); note: series mostly up to about 77 µM; nearly all actives have a fitted effect of over 45% in size
In short: as §2

[7] = A CellTox Green Cytotoxicity Assay to monitor cytotoxicity in HepG2 cells - 16 hour (AID 1224876); note: nearly all actives have a fitted effect of over 45% in size
In short: (§5)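 Fluorescent DNA-binding dye, 600 HepG2 cells/well, 5 h preincubation then compound in DMSO; same plates read at 0–40 h, 37 C.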

[8] = qHTS RealTime-Glo MT Cell Viability Assay in HepG2 cells - 32 hour (AID 1224877); note: nearly all actives have a fitted effect of over 55% in size
In short: (§6)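 Viability was tracked continuously by NanoLuc luminescence from prosubstrate reduced by living HepG2 cells, at successive time points over 40 h of compound exposure. Cells with reagent were preincubated 5 h at 37 °C before compound addition.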

[9] = A CellTox Green Cytotoxicity Assay to monitor cytotoxicity in HepG2 cells - 24 hour (AID 1224878); note: nearly all actives have a fitted effect of over 45% in size
In short: as §5

[10] = A CellTox Green Cytotoxicity Assay to monitor cytotoxicity in HepG2 cells - 40 hour (AID 1224879); note: nearly all actives have a fitted effect of over 40% in size
In short: as §5

[11] = qHTS RealTime-Glo MT Cell Viability Assay in HEK293 cells - 0 hour (AID 1224880)
In short: as §4

[12] = A CellTox Green Cytotoxicity Assay to monitor cytotoxicity in HEK293 cells - 32 hour (AID 1224881); note: nearly all actives have a fitted effect of over 40% in size
In short: as §2

[13] = A CellTox Green Cytotoxicity Assay to monitor cytotoxicity in HepG2 cells - 0 hour (AID 1224882); note: nearly all actives have a fitted effect of over 35% in size
In short: as §5

[14] = A CellTox Green Cytotoxicity Assay to monitor cytotoxicity in HepG2 cells - 32 hour (AID 1224883); note: nearly all actives have a fitted effect of over 50% in size
In short: as §5

[15] = A CellTox Green Cytotoxicity Assay to monitor cytotoxicity in HEK293 cells - 8 hour (AID 1224884); note: nearly all actives have a fitted effect of over 35% in size
In short: as §2

[16] = qHTS RealTime-Glo MT Cell Viability Assay in HepG2 cells - 16 hour (AID 1224885); note: nearly all actives have a fitted effect of over 50% in size
In short: as §6

[17] = qHTS RealTime-Glo MT Cell Viability Assay in HEK293 cells - 24 hour (AID 1224886)
In short: as §3

[18] = qHTS RealTime-Glo MT Cell Viability Assay in HEK293 cells - 8 hour (AID 1224887); note: nearly all actives have a fitted effect of over 50% in size; note: potency is the fitted concentration of half-maximal effect
In short: as §4

[19] = qHTS RealTime-Glo MT Cell Viability Assay in HepG2 cells - 0 hour (AID 1224889); note: nearly all actives have a fitted effect of over 50% in size
In short: as §6

[20] = A CellTox Green Cytotoxicity Assay to monitor cytotoxicity in HEK293 cells - 16 hour (AID 1224888); note: nearly all actives have a fitted effect of over 35% in size
In short: as §2
% is set by controls: 0 for no effect and ±100 for the full control effect.

C=CC(C)(O)CC/C=C(/C)CCC=C(C)C (stereo unspecified)
inactive: Potency [1] | Potency [2] | Potency [3] | outcome [4] | max response [5] 0.65% | Potency [6] | Potency [7] | Potency [8] | Potency [9] | Potency [10] | Potency [11] | Potency [12] | Potency [13] | Potency [14] | Potency [15] | outcome [16] | Potency [17] | Potency [18] | Potency [19]

CCC(=O)O[C@@H]1C[C@H]2CC[C@]1(C)C2(C)C
inactive: Potency [1] | Potency [2] | Potency [3] | outcome [4] | max response [5] -11.1% | Potency [6] | Potency [7] | Potency [8] | Potency [9] | Potency [10] | Potency [11] | Potency [12] | Potency [13] | Potency [14] | Potency [15] | outcome [16] | Potency [17] | Potency [18] | Potency [19]

N#CCCCC(C#N)CCC#N (stereo unspecified)
inactive: Potency [1] | Potency [2] | Potency [3] | outcome [4] | max response [5] 17.1% | Potency [6] | Potency [7] | Potency [8] | Potency [9] | Potency [10] | Potency [11] | Potency [12] | Potency [13] | Potency [14] | Potency [15] | outcome [16] | Potency [17] | Potency [18] | Potency [19]

CCc1ccc(C(=O)C(C)CN2CCCCC2)cc1 (stereo unspecified)
inactive: Potency [1] | Potency [2] | Potency [3] | outcome [4] | max response [5] 7.68% | Potency [6] | Potency [7] | Potency [8] | Potency [9] | Potency [10] | Potency [11] | Potency [13] | Potency [14] | outcome [16] | Potency [17] | Potency [18] | Potency [19]

O=C(O)c1ccccc1-n1cc(C(=O)O)c(=O)c2cc(Nc3c(F)cc(F)cc3Cl)c(Cl)cc21
inactive: Potency [1] | Potency [2] | Potency [3] | outcome [4] | max response [5] 0.656% | Potency [6] | Potency [7] | Potency [8] | Potency [9] | Potency [10] | Potency [11] | Potency [13] | Potency [14] | Potency [15] | outcome [16] | Potency [17] | Potency [18] | Potency [20] | Potency [19]

NC(=O)c1ccccc1
inactive: Potency [1] | Potency [2] | Potency [3] | outcome [4] | max response [5] 1.7% | Potency [6] | Potency [7] | Potency [8] | Potency [9] | Potency [10] | Potency [11] | Potency [12] | Potency [13] | Potency [14] | Potency [15] | outcome [16] | Potency [17] | Potency [18] | Potency [20] | Potency [19]

COC(=O)/C=C/C(C)=C\C=C\C(C)=C\C=C\C=C(C)\C=C\C=C(C)\C=C\C(=O)O
inactive: Potency [1] | Potency [2] | Potency [3] | outcome [4] | max response [5] 1.87% | Potency [6] | Potency [7] | Potency [8] | Potency [9] | Potency [10] | Potency [11] | Potency [12] | Potency [13] | Potency [14] | outcome [16] | Potency [17] | Potency [18] | Potency [20] | Potency [19]

CCCCCC1CCC(=O)O1 (stereo unspecified)
inactive: Potency [1] | Potency [2] | Potency [3] | outcome [4] | max response [5] 24.1% | Potency [6] | Potency [7] | Potency [8] | Potency [9] | Potency [10] | Potency [11] | Potency [12] | Potency [14] | Potency [15] | Potency [17] | Potency [18] | Potency [20] | Potency [19]

Cc1cccc(C)c1NC(=O)CN1CCCC1
inactive: Potency [1] | Potency [2] | Potency [3] | outcome [4] | max response [5] 8.7% | Potency [6] | Potency [7] | Potency [8] | Potency [9] | Potency [10] | Potency [11] | Potency [12] | Potency [13] | Potency [14] | Potency [15] | outcome [16] | Potency [18] | Potency [20] | Potency [19]

CCCCCCCCCCCC(=O)OCC
inactive: Potency [1] | Potency [2] | Potency [3] | outcome [4] | max response [5] 3.23% | Potency [6] | Potency [7] | Potency [8] | Potency [9] | Potency [10] | Potency [11] | Potency [12] | Potency [14] | Potency [17] | Potency [18] | Potency [20] | Potency [19]

O=C(O)c1cccc(C(=O)O)c1C(=O)O
inactive: Potency [1] | Potency [2] | Potency [3] | outcome [4] | max response [5] -17% | Potency [6] | Potency [7] | Potency [8] | Potency [9] | Potency [10] | Potency [11] | Potency [13] | Potency [14] | Potency [15] | outcome [16] | Potency [18] | Potency [20] | Potency [19]

C=Cc1ccc(C=C)cc1
inactive: Potency [1] | Potency [2] | Potency [3] | outcome [4] | max response [5] 11.4% | Potency [6] | Potency [7] | Potency [8] | Potency [9] | Potency [10] | Potency [11] | Potency [13] | Potency [14] | outcome [16] | Potency [17] | Potency [18] | Potency [20] | Potency [19]

COc1cc(CNC(=O)CCCC/C=C/C(C)C)ccc1O
inactive: Potency [1] | Potency [2] | outcome [4] | Potency [6] | Potency [7] | Potency [8] | Potency [9] | Potency [10] | Potency [11] | Potency [12] | Potency [13] | Potency [14] | Potency [15] | outcome [16] | Potency [20] | Potency [19]
active: Potency [3] 4.25 µM | Potency [5] 8.48 µM | Potency [18] 2.39 µM

CCCCCCCCNC
inactive: Potency [1] | Potency [2] | Potency [3] | outcome [4] | max response [5] 3.01% | Potency [6] | Potency [7] | Potency [8] | Potency [9] | Potency [10] | Potency [11] | Potency [12] | Potency [13] | Potency [14] | Potency [15] | outcome [16] | Potency [17] | Potency [18] | Potency [20] | Potency [19]
